Biological target: YES1 90-152, P07947
Sequence (P07947 90-152): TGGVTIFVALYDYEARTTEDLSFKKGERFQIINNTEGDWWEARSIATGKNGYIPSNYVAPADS

| Binder | selected by phage display |
| --- | --- |
| NLRALPLPPRPPATST [RNF223, E7ERA6] | confidence 3 (active) |
| RPLPSPAPPPPQLLEA [KIF26A, Q9ULI4] | confidence 2 (active) |
| LLPPPPPGAPLPSLPF [SOBP, A7XYQ1] | confidence 2 (active) |
| PQKEGERALPSIPKLA [PTK2, Q05397] | confidence 3 (active) |
| TAGPGRPLPQRPMPDQ [ZFHX2, Q9C0A1] | confidence 2 (active) |
| ELPLLPPPPSLPTIGA [SETD5, Q9C0A6] | confidence 3 (active) |
| VDPSKHIRPVPSLPDV [VPS54, Q9P1Q0] | confidence 2 (active) |
| QLGDLPPKPQLSDLPP [ASAP1, Q9ULH1] | confidence 2 (active) |
| LPLPPLPGAGIPPPPP [FMN2, Q9NZ56] | confidence 2 (active) |
| FAGLPLPLPPTSQGLS [PROSER1, Q86XN7] | confidence 3 (active) |
| DMLPALLRPPEPLPTP [SLC39A5, Q6ZMH5] | confidence 2 (active) |
| PGRGLPQLPSSAYSVD [ST5, P78524] | confidence 4 (active) |
| AAVGVSKPLPSVPPSI [MADD, Q8WXG6] | confidence 2 (active) |
| QPAVFPPSFRELPPPP [IFT52, Q9Y366] | confidence 4 (active) |
| SSENPYATIRDLPSLP [PEAR1, Q5VY43] | confidence 4 (active) |
| LQRTLPSVPPDTKLSK [TCF24, Q7RTU0] | confidence 2 (active) |
| MSGHTLPPLPVPGTNS [EPPK1, P58107] | confidence 3 (active) |
| APTLPLPPPPGFPPLP [SETD1B, Q9UPS6] | confidence 3 (active) |
| PTPSSPLPSVPVSVPA [PLEKHN1, Q494U1] | confidence 3 (active) |
| QPLPPAPTSVPPAAFP [PER1, O15534] | confidence 2 (active) |

| Binder | selected by phage display |
| --- | --- |
| TVELEEKRFRTLPLVP [ELL3, Q9HB65] | confidence 3 (active) |
| SERELPQPPPLLSPQN [SAMD11, Q96NU1] | confidence 4 (active) |
| DKPLPVPPTLRDLPPP | confidence 4 (active) |
| VKRTLPSPPPEEAHLP [BSN, Q9UPA5] | confidence 3 (active) |
| NQQKALPPPPASIPPP [FMN1, Q68DA7] | confidence 2 (active) |
| LPPPPPPDRPYSVGAE | confidence 4 (active) |
| DKTSSIQSRPLPSPPK [BCAR1, P56945] | confidence 2 (active) |
| TLTDLPLLPGVPMAGD [LRRC46, Q96FV0] | confidence 2 (active) |
| TSTLPPLPLPPLLPGD [CDK12, Q9NYV4] | confidence 3 (active) |
| QQQQQQLPALPPTPQQ [R3HDM2, Q9Y2K5] | confidence 2 (active) |
| SRALPATPQLPSRSGV [WIPF1, O43516] | confidence 3 (active) |
| TKTPPRDLPTIPGVTS [EIF4EBP1, Q13541] | confidence 3 (active) |
| LPSAESLSRRPLPALP [EFS, O43281] | confidence 3 (active) |
| PLPPPPPLPKIQPLEP [ZBTB21, Q9ULJ3] | confidence 2 (active) |
| AAPTLGHRTLPLLPSL [PRRT4, C9JH25] | confidence 2 (active) |
| LPSLPLEPSLLSGVVQ [LRP10, Q7Z4F1] | confidence 2 (active) |
| HSSRELPSRPDGVLHV [VWA5B2, Q8N398] | confidence 3 (active) |
| RLSLEGLPSLPSMHEY [IRS2, Q9Y4H2] | confidence 3 (active) |
| TFRWTSLTRELPPPPP [KMT2B, Q9UMN6] | confidence 2 (active) |
| KDRPLPPAPLSPAPGP [MAP1A, P78559] | confidence 3 (active) |

Biological target: YAP1 169-207, P46937
Sequence (P46937 169-207): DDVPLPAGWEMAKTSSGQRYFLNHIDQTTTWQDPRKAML

| Binder | selected by phage display |
| --- | --- |
| IAPPQYVTTSASNIVS [ARID2, Q68CP9] | confidence 4 (active) |
| AEFQPPYFPPPYPQPP [TFAP2E, Q6VUC0] | confidence 2 (active) |
| LQEQQQQQMHLQPPSY [TRERF1, Q96PN7] | confidence 2 (active) |
| TPRSSVELPPYSGTVL [USP10, Q14694] | confidence 2 (active) |
| SPQLPQYPGLQQAQTM [MED12L, Q86YW9] | confidence 3 (active) |
| APPPPGYHQNGVIRNQ [MYO1E, Q12965] | confidence 3 (active) |
| IELLPSYSTATLIDEP [SLC34A2, O95436] | confidence 3 (active) |
| PPPSYAATIASKLAIH [KLF5, Q13887] | confidence 3 (active) |
| EYEKLPAYLATSPIPT [LPIN2, Q92539] | confidence 3 (active) |
| ESLPSYLESSRVNTPV [ANK3, Q12955] | confidence 4 (active) |
| QALPDYSLGPHYTSQK [CSRNP1, Q96S65] | confidence 2 (active) |
| GSPMVPSYETSVSPQA [PIKFYVE, Q9Y2I7] | confidence 2 (active) |
| MPPPGYPHIPQALSTP [FOXJ3, Q9UPW0] | confidence 4 (active) |
| SPSQYINEENLPVYPD [KNL1, Q8NG31] | confidence 2 (active) |
| MGDLPPYPERPAQQPP [RSPH6A, Q9H0K4] | confidence 2 (active) |
| PTMTPPPYLPGPNASP [FOXI1, Q12951] | confidence 4 (active) |
| ASEVGSPPSYSEALLD [LDLRAD3, Q86YD5] | confidence 3 (active) |
| AYPPSYPSAMSPTHHL [FNDC3B, Q53EP0] | confidence 2 (active) |
| HQQPPPYPLMHHQMPP [SMARCC1, Q92922] | confidence 3 (active) |
| EAPPPYSPIGDDVQLL [ARHGAP5, Q13017] | confidence 3 (active) |
| SPPAYHMHVFDRPYPL [CUEDC1, Q9NWM3] | confidence 3 (active) |
| SLDALKVFDGIPPPYD [RPL13AP3, Q6NVV1] | confidence 2 (active) |
